Among the data in publication PMC7862700, “An all-to-all approach to the identification of sequence-specific readers for epigenetic DNA modifications on cytosine” are binding signal values, retold here.

Common to all, as to experiment: DAPPL (digital affinity profiling via proximity ligation, sequencing); 10 mM Tris-HCl pH 7.5, 50 mM NaCl, 1 mM DTT, 4% glycerol, room temperature, 30 min; GST-TFs on glutathione beads, 16-mer random dsDNA library, 0.1% formaldehyde crosslink after washing; high values mean tight binding
What all share (conditions): protein: recombinant; tags: N-terminal GST; dsDNA, one strand shown

The target in one assay is T1, ERF (Homo sapiens, UniProt P50548 1-548).
T1 sequence: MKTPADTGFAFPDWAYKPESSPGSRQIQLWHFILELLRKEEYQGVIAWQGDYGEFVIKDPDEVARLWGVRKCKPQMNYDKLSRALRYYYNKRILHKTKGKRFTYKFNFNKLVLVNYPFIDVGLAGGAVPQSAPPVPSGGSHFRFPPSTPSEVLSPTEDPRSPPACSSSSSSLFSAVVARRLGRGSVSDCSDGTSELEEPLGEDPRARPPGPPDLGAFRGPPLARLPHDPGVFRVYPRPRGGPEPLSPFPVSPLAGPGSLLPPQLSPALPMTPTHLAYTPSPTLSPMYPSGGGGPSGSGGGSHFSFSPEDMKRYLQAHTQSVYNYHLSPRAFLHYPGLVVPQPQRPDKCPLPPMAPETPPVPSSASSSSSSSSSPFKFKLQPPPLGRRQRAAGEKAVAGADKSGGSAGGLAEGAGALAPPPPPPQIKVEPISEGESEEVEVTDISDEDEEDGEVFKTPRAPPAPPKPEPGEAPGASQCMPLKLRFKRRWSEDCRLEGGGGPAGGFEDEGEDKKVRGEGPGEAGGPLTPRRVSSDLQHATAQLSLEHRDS
The method, boiled down:
(§1)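 A tag-only sample was pooled with DNA-barcoded human transcription factors that had been expressed in yeast as GST fusions and captured on glutathione beads. The pools were incubated for 30 min at room temperature with 200 nmole of a random double-stranded 16-mer DNA library in Tris/NaCl/DTT/glycerol buffer, then washed, crosslinked with 0.1% formaldehyde, proximity-ligated (BsaI/T4 ligase, 1 h, 37 °C), PCR-amplified and sequenced on an Illumina NextSeq500. Binding signal is each hexamer's read frequency for a factor divided by its frequency for the tag-only sample.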

In the next assay the target is T2, ETV3L (Homo sapiens, UniProt Q6ZN32 1-361).
T2 sequence: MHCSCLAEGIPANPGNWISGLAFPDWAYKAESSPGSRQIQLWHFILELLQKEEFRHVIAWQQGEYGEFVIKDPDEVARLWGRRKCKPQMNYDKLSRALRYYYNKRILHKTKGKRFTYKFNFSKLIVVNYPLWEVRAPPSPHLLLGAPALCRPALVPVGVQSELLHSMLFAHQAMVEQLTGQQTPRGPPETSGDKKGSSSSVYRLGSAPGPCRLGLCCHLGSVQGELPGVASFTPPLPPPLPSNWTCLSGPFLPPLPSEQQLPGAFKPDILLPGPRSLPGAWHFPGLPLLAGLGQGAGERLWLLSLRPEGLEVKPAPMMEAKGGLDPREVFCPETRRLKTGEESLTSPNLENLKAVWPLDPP
The method in brief: as §1

In a further assay the target is T3, ETS2 (Homo sapiens, UniProt P15036 1-469).
T3 sequence: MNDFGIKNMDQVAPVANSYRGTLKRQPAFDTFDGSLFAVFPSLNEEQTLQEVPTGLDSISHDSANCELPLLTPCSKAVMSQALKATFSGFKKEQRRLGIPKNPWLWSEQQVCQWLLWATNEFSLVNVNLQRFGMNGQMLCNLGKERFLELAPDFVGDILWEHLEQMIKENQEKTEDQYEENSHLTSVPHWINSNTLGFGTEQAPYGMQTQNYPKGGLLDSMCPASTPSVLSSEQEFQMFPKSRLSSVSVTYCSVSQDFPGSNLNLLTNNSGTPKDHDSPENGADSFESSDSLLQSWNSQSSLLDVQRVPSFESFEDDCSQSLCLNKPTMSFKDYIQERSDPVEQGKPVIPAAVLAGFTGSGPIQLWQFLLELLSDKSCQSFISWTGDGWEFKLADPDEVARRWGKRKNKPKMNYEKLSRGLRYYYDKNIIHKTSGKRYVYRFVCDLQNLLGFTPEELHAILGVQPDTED
The method, boiled down:
as §1

In another assay the target is T4, SPDEF (Homo sapiens, UniProt O95238 1-335).
T4 sequence: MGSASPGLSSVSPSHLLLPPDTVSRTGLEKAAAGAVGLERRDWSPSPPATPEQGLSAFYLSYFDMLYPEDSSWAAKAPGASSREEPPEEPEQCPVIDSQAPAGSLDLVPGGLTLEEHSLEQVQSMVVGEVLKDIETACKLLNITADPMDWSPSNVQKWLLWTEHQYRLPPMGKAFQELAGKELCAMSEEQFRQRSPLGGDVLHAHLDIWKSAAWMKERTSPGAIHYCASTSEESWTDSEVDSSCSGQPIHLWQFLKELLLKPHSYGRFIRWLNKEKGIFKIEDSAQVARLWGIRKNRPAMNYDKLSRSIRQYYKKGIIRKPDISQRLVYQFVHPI
The method in brief:
as §1

The target in a further assay is T5, ETV7 (Homo sapiens, UniProt Q9Y603 1-341).
T5 sequence: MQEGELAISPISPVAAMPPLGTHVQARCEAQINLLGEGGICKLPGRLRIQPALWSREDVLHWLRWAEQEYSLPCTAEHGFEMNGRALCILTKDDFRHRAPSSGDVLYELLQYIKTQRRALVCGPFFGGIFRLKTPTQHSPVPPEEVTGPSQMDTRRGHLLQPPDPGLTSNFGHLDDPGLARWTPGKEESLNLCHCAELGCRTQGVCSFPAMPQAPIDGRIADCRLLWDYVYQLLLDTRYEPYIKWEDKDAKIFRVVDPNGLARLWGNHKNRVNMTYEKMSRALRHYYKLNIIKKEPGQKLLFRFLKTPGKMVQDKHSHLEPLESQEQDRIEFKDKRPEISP
The method, boiled down:
as §1

For a further assay, the target named is T6, ELF5 (Homo sapiens, UniProt Q9UKW6-2 1-255).
T6 sequence: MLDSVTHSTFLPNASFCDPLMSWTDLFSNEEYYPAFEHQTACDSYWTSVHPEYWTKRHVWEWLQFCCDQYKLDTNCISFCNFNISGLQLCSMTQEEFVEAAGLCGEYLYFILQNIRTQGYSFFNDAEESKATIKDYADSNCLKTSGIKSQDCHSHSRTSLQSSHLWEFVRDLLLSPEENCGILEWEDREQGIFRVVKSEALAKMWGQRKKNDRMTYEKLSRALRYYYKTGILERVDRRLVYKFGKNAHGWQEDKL
The method, boiled down: as §1

A further assay has as its target T7, ETV3 (Homo sapiens, UniProt P41162-2 1-143).
T7 sequence: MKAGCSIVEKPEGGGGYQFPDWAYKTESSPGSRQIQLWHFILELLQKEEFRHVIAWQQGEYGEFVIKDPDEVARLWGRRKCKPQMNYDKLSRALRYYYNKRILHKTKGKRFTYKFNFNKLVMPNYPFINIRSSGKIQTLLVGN
The method in brief:
as §1

The target of a further assay is ETV6 (Homo sapiens, UniProt P41212 1-452). The method, boiled down: as §1
Sequence of ETV6 (P41212 whole entry): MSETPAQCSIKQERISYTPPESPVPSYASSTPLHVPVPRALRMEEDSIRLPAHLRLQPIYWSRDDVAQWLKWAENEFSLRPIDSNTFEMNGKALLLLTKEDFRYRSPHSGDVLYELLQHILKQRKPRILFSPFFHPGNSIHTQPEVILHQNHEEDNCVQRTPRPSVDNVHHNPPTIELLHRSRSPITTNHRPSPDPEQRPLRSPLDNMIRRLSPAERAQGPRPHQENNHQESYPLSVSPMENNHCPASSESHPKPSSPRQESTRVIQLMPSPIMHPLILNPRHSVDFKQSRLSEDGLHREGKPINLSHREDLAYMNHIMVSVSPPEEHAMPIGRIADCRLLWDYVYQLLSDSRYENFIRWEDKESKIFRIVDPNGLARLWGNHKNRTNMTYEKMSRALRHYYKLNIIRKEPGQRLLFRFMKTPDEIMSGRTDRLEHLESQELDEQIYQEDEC

For CCGGTT, the binding signal with ERF was 1.82 fold enrichment (6-mer frequency, TF over GST control); with ETV3L it was 1.94 fold enrichment (6-mer frequency, TF over GST control); with ETS2, 1.96 fold enrichment (6-mer frequency, TF over GST control); in the assay with SPDEF, 2.99 fold enrichment (6-mer frequency, TF over GST control); with ETV7, 1.77 fold enrichment (6-mer frequency, TF over GST control); with ELF5 it was 2.37 fold enrichment (6-mer frequency, TF over GST control). For the same sequence, the binding signal in the assay with ETV3 was 2.05 fold enrichment (6-mer frequency, TF over GST control); in the assay with ETV6, 2.19 fold enrichment (6-mer frequency, TF over GST control).
With TATAAG, the binding signal was 1.2 fold enrichment (6-mer frequency, TF over GST control) with ERF; 1.21 fold enrichment (6-mer frequency, TF over GST control) with ETV3L; 1.17 fold enrichment (6-mer frequency, TF over GST control) with ETS2; 1.2 fold enrichment (6-mer frequency, TF over GST control) with SPDEF; 1.18 fold enrichment (6-mer frequency, TF over GST control) in the assay with ETV7; 1.16 fold enrichment (6-mer frequency, TF over GST control) with ELF5. Moreover, the binding signal in the assay with ETV3 was 1.15 fold enrichment (6-mer frequency, TF over GST control); with ETV6 it was 1.19 fold enrichment (6-mer frequency, TF over GST control).
In the case of TCGAAT, the binding signal was 1.13 fold enrichment (6-mer frequency, TF over GST control) with ERF; 1.09 fold enrichment (6-mer frequency, TF over GST control) with ETV3L; 1.06 fold enrichment (6-mer frequency, TF over GST control) in the assay with ETS2; 1.09 fold enrichment (6-mer frequency, TF over GST control) with SPDEF; 1.23 fold enrichment (6-mer frequency, TF over GST control) with ETV7; 1.02 fold enrichment (6-mer frequency, TF over GST control) with ELF5. Moreover, in the assay with ETV6, the binding signal was 1.13 fold enrichment (6-mer frequency, TF over GST control).
On to TGGTCC, for which the binding signal with ERF is 1.19 fold enrichment (6-mer frequency, TF over GST control); with ETV3L, 1.1 fold enrichment (6-mer frequency, TF over GST control); with ETS2 it was 1.23 fold enrichment (6-mer frequency, TF over GST control); in the assay with SPDEF, 1.26 fold enrichment (6-mer frequency, TF over GST control); with ETV7, 1.18 fold enrichment (6-mer frequency, TF over GST control); with ELF5 it was 1.19 fold enrichment (6-mer frequency, TF over GST control). Also, the binding signal is 1.28 fold enrichment (6-mer frequency, TF over GST control) with ETV3 and 1.18 fold enrichment (6-mer frequency, TF over GST control) with ETV6.
CCCTGT: the binding signal with ERF was 1.19 fold enrichment (6-mer frequency, TF over GST control); with ETV3L, 1.06 fold enrichment (6-mer frequency, TF over GST control); with ETS2, 1.06 fold enrichment (6-mer frequency, TF over GST control); with SPDEF it was 1.02 fold enrichment (6-mer frequency, TF over GST control); with ETV7, 1.03 fold enrichment (6-mer frequency, TF over GST control); in the assay with ELF5, 1.08 fold enrichment (6-mer frequency, TF over GST control). In addition, the binding signal with ETV6 is 1.06 fold enrichment (6-mer frequency, TF over GST control).
As for ACGGAA, the binding signal with ERF was 1.53 fold enrichment (6-mer frequency, TF over GST control); with ETV3L it was 1.73 fold enrichment (6-mer frequency, TF over GST control); with ETS2, 1.86 fold enrichment (6-mer frequency, TF over GST control); in the assay with SPDEF, 1.78 fold enrichment (6-mer frequency, TF over GST control); with ETV7 it was 1.57 fold enrichment (6-mer frequency, TF over GST control); with ELF5 it was 2.24 fold enrichment (6-mer frequency, TF over GST control). Further, the binding signal with ETV3 was 1.93 fold enrichment (6-mer frequency, TF over GST control); in the assay with ETV6 it was 2.14 fold enrichment (6-mer frequency, TF over GST control).
On to GACATC, for which the binding signal is 1.22 fold enrichment (6-mer frequency, TF over GST control) with ERF; 1.27 fold enrichment (6-mer frequency, TF over GST control) with ETV3L; 1.31 fold enrichment (6-mer frequency, TF over GST control) with ETS2; 1.57 fold enrichment (6-mer frequency, TF over GST control) in the assay with SPDEF; 1.31 fold enrichment (6-mer frequency, TF over GST control) with ETV7; 1.35 fold enrichment (6-mer frequency, TF over GST control) in the assay with ELF5. For the same sequence, the binding signal in the assay with ETV3 is 1.33 fold enrichment (6-mer frequency, TF over GST control); in the assay with ETV6, 1.33 fold enrichment (6-mer frequency, TF over GST control).
